From PubChem
Polio RdRp inh: poliovirus RdRp elongation inhibitors, primary screen, biochemical, fluorescence polarization, total intensity. Genome polyprotein (Poliovirus type 1 (strain Mahoney)), P03300. poliovirus polymerase elongation; hits give low values. % elongation, % (compound at 16.7 µg/mL). 150,000 compounds, 0.66% hits. AID 588519, 2011; in the data active means % elongation below about 90%
Target sequence (P03300 1749-2209 limits assumed): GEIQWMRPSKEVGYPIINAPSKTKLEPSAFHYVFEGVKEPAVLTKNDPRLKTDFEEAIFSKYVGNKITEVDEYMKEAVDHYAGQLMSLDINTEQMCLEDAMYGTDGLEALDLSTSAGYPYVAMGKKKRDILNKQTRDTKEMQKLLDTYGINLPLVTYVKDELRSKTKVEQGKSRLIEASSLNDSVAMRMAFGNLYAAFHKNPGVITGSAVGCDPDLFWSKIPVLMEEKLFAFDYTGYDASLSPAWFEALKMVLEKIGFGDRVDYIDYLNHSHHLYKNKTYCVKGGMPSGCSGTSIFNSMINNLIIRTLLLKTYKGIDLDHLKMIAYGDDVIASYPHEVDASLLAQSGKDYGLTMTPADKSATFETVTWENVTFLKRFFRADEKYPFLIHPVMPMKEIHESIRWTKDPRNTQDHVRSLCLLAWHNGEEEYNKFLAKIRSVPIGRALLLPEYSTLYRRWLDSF
MbtI inh: MbtI salicylate synthase inhibitors, primary screen, biochemical, fluorescence intensity; purified MbtI enzyme, fluorescence intensity read-out; inhibition, % (no concentration beside the values); 100,000 compounds, 0.89% hits; in the data active means inhibition mostly above about 56%, no sharp cut-off; inactive means mostly below about 77%
AID504770: growth inhibition of E. coli YBA685, primary screen, V. cholerae RctB inhibitors. E. coli YBA685 rctB-dependent plasmid, OD600 growth, 3 h; hits give low values. z-score (no concentration beside the values). 130,000 compounds, 0.27% hits. AID 504770, 2011; in the data active means z-score below about -2, passing the limit was not always enough
MenB inh: M. tuberculosis MenB inhibitors, primary screen, biochemical, absorbance; 1,4-dihydroxy-2-naphthoyl-CoA synthase (Mycobacterium tuberculosis (strain ATCC 25618 / …; MenB enzyme assay, absorbance read-out; inhibition, % (concentration not given with the values); 100,000 compounds, 0.43% hits; in the data active means inhibition above about 21%, passing the limit was not always enough
Large screens that a line does not name were inactive; ! = not active in a repeat. Most compounds without a hit are left out; they make up all but 1.5% or so of the library.

Cc1ccc(/C=C2\CC/C(=C\c3ccc(C)o3)C2=O)o1	MbtI inh 99
O=C(Oc1ccc(F)cc1)c1nsc(Cl)c1Cl	Polio RdRp inh 88 (no result: MbtI inh)
Cn1c(=O)n(Cc2ccc(F)cc2)c(=O)c2c1nc1oc(-c3ccc(Cl)cc3)cn12	none
O=C(CSc1nnc(Cc2ccccc2)o1)N(c1ccccc1)c1ccccc1	MbtI inh 75
COc1ccc(N2CCN(/C=C3\C(=O)N(c4ccc(C)cc4)C(=O)c4ccccc43)CC2)cc1	none
C=CCN1C(=O)C2C(C(=O)NCc3ccccc3)C3C=CC2(O3)C1C(=O)NC(C)(C)C (stereo not given)	none
COc1nncc(-c2cnnc(SC)n2)n1	Polio RdRp inh 15.0, AID504770 -2.05 (no result: MbtI inh)
O=C(CC(SCc1ccco1)c1ccc(OC(F)F)cc1)c1ccco1 (stereo not given)	none
COc1cc2c(C(=O)N3CCN(c4ccccc4C)CC3)c(C)oc2cc1Br	none
Brc1ccc(Nc2ncnc3ccccc23)cc1	none
COc1ccc2cc(CCNC(=O)/C=C\c3ccccc3)c(=O)[nH]c2c1	none (no result: Polio RdRp inh, MbtI inh, MenB inh)
N#Cc1cccc(NC(=O)Nc2cccs2)c1	AID504770 -3.1
O=C(Nc1ccccc1)Nc1ccc2nnsc2c1	none
O=C(CCCSc1cccc[n+]1[O-])c1ccc(F)cc1	MbtI inh 99
CC1(C)C(C(=O)O)N2C(=O)CC2S1(=O)=O (stereo not given)	AID504770 -2.4
Cc1c(Cl)cccc1N1CC(C)(C)C1=O	none (no result: Polio RdRp inh, MbtI inh, MenB inh)
CN(c1nnc(NC(=O)NCc2ccc(F)cc2)s1)C1CCCCC1	none
Cc1cc2c(NC(=O)COCC(=O)O)cccc2nn1	Polio RdRp inh 65
CC1(C)C=C(O)C(C2(O)C(=O)c3ccccc3C2=O)C(=O)C1 (stereo not given)	Polio RdRp inh 19 (no result: MbtI inh)
O=C(O)CCCC(=O)Nc1ccc(C(=O)N2CCCCC2)cc1	MenB inh 33.3
CCCCN(Cc1ccccc1)C(=O)C1CCN(Cc2cccc(O)c2)CC1	none (no result: MbtI inh)
Cc1ccc(Cc2c[nH]c(=S)s2)cc1	MbtI inh 89.8
Cc1cc(NC(=O)CSc2nc3nccnc3c(=O)n2Cc2ccco2)n[nH]1	none
S=c1nc(-c2cccs2)cn[nH]1	MbtI inh 74
COC(=O)c1cccc(NC(=O)Cc2cccs2)c1C	none
CC(C)(CNc1nsc2ccccc12)N1CCOCC1	Polio RdRp inh 89
N#Cc1cc2c([nH]c1=S)CCCC2	MbtI inh 102
C/C(=N\O)c1ccc2c(c1)Cc1ccccc1-2	none
O=C(C1CCCCC1)N1CCCCCCC1	none
COc1ccc2cc([C@H](C)C(=O)O)ccc2c1	none
COc1ccc(SS(=O)(=O)c2ccc(OC)c(NC(C)=O)c2)cc1NC(C)=O	MbtI inh 91
COC(=O)c1sc(N2CCCC2)c(C#N)c1N	none (no result: Polio RdRp inh, MbtI inh, MenB inh)
CCOC(=O)N1CCN(c2nc(N)c(C#N)c(CC#N)c2C#N)CC1	none
Cc1ccc(S(=O)(=O)Nc2ccc(N=NN3CCCCC3)cc2)cc1	AID504770 -6.8
C=C1c2cccc(O)c2C(O)=C2C(=O)C3(O)C(O)=C(C(N)=O)C(=O)C(N(C)C)C3C(O)C12 (stereo not given)	AID504770 -6.9
O=C(NN1C(=O)c2ccccc2C1=O)c1ccccc1	none (no result: MbtI inh)
O=c1c2ccccc2nc(-c2ccco2)n1-c1nccs1	MenB inh 42
CCc1cc(C(=O)OC)c(NC(=O)/C=C/C(=O)O)s1	none (no result: Polio RdRp inh, MbtI inh, MenB inh)
CN(C)S(=O)(=O)c1ccc(S(=O)(=O)N2CCC(c3nc4ccccc4s3)CC2)cc1	MenB inh 29
CCCC(C(=O)NC1CCCC1)N(C(=O)Cn1nnc(-c2ccc(C)o2)n1)c1ccccc1 (stereo not given)	none
CCn1c(=O)c2cc(C(=O)N(Cc3ccccc3)C(C)C)sc2c2ccccc21	none
O=C(O)c1cc(=O)c2ccccc2[nH]1	none
COc1ccc(-c2noc(CN(C(=O)Nc3cccc(C)c3)C(C)C)n2)cc1	none
O=C(Nc1nc(-c2ccccc2)cs1)C1CCC1	none
CCOC(=O)Cn1cc(/C=C2\C(=O)NC(=O)N(c3ccc(F)cc3)C2=O)c2ccccc21	none
Cc1nonc1NC(=O)Nc1cccnc1	AID504770 -2.05 (no result: MbtI inh)
N#Cc1cc2c(nc1SCC(=O)O)CCC2	AID504770 -2.4 (no result: MbtI inh)
CCOC(=O)c1c(NC(=S)Nn2cnnc2)sc2c1CCCCCC2	MbtI inh 89
CC(=O)Nc1ccc(OCC(O)Cn2ccnc2)cc1 (stereo not given)	MenB inh 30.6
Cn1cnc2c1c(=S)[nH]c(=O)n2Cc1ccccc1	Polio RdRp inh 82 (no result: MbtI inh)
CCc1ccc(C=C2C(=O)N(C)C(=S)N(C)C2=O)cc1	MbtI inh 99
COc1ccc(NS(=O)(=O)c2ccc3oc(SC)nc3c2)cc1	Polio RdRp inh 82, MbtI inh 92
CN(C)C(=O)CSc1nc2cc(Cl)ccc2o1	none (no result: Polio RdRp inh)
Cc1nn(CC(=O)NC2CCCCCC2)c(=O)c2nn(-c3ccccc3)c(C)c12	none
CCOC(=O)c1c(-c2ccccc2)csc1NC(=O)c1cc(-c2cccc(Cl)c2)on1	Polio RdRp inh 84 (no result: MbtI inh, AID504770, MenB inh)
CC1(C)CC(=O)C=C(Nc2ccccc2F)C1	AID504770 -2.55
C=CCn1cnnc1SC(C)C(=O)N(CC)c1cccc2ccccc12 (stereo not given)	none
O=C(O)c1cccc(N2CCCCC2)c1	none
O=S(=O)(Nc1ncccn1)c1ccccc1	none
CCCc1nc2ccccc2n1CC(=O)Nc1ccc(OC)cc1OC	none (no result: MenB inh)
O=C(O)/C=C/C(=O)N1CCCCC1	none
CCN(CC)c1ccc(N)c(C)c1	MbtI inh 98
COc1ccccc1CN1CCC(CNS(=O)(=O)c2ccc3c(c2)CCCC(=O)N3)CC1	none
O=C(O)CCc1ccccc1O	none
CSc1sc(C(=O)Sc2ccccc2)cc1S(=O)(=O)C(C)C	Polio RdRp inh 82.0
Cc1c(C(=O)NNc2ncnc3sc4c(c23)CCCC4)oc2ccccc12	AID504770 -4.2
O=C(COC(=O)c1ccc2c(c1)NC(=O)CS2)NCc1cccs1	Polio RdRp inh 11
Cc1ccc2nc(SCC(=O)N3CCCCC3)c(C#N)cc2c1	MenB inh 41.0
S=c1[nH]c2ccccc2n1-c1ccccc1	Polio RdRp inh 78, MbtI inh 92
O=S(=O)(c1cccs1)N1CCCN(S(=O)(=O)c2cccs2)CC1	MenB inh 26
COc1ccc(NC(=S)NN)cc1Cl	MbtI inh 92
CSc1nsc(SC)c1NC(=O)OCC1CCCO1 (stereo not given)	Polio RdRp inh 88 (no result: MbtI inh)
CSc1nsc(SC)c1NC(=O)OCCc1ccccn1	none (no result: Polio RdRp inh, MbtI inh, MenB inh)
Cc1ccc2nc(SCC(N)=O)oc2c1	MenB inh 33
NC(=O)CCOC1CCN(C(c2ccccc2)c2ccccc2)CC1	none (no result: Polio RdRp inh, MbtI inh, MenB inh)
NS(=O)(=O)c1ccc(-n2cccc2C=C2C(=O)NC(=S)NC2=O)cc1	MbtI inh 97
O=C1C(Sc2ncn[nH]2)=C/C(=N/S(=O)(=O)c2ccc(Cl)cc2)c2ccccc21	MbtI inh 95.2 (no result: Polio RdRp inh, MenB inh)
N#CSC(C#N)Cc1ccccc1 (stereo not given)	MbtI inh 82.9, AID504770 -6.45
S=C(c1ccc(Cl)cc1)N1CCCCC1	none
Cc1ccc(/C=C2/C=CC(=O)O2)o1	Polio RdRp inh 81 (no result: MbtI inh)
